# Compounds with a hit are over-represented: about 4.8% of the library has one in this group of screens.
# hgDAF-12 ag: H. glycines DAF-12 receptor agonists, primary screen, cell-based, luminescence, HEK293, GAL4 fusion, UAS-luciferase; Nuclear hormone receptor DAF-12 (Heterodera glycines), GAL4 fusion; HEK293 GAL4-hgDAF12 UAS-luciferase reporter, agonist luminescence; normalized to butyrate control; activation, % at 6.8 µM; hit rate 1.8% among 370,000; AID 687014, 2013;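 active = activation above a cutoff set at the mean of all screened compounds plus 3 SD, cut at about 10% in these data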;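 note: 0% = DMSO wells and 100% = sodium butyrate wells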
# DAX1 inh-1: DAX1 (NR0B1) inhibitors on StAR promoter, primary screen, cell-based, luminescence, SF-1 (NR5A1), full-length DAX-1. HEK293T StAR-luciferase reporter, SF-1/DAX-1 repression relief. inhibition, % at 6.8 µM. hit rate 1.1% among 370,000. AID 652010, 2013;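 active = inhibition above the mean over all tested compounds plus 3 SD, cut at about 3.6% in these data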;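 note: 0% = DAX-1 cells with DMSO and 100% = cells lacking DAX-1 with DMSO; higher inhibition means more luminescence from relief of DAX-1 repression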
# SMARCA2 activ: SMARCA2 (BRM) function activators, primary screen, cell-based, luminescence, high throughput; MG213 cells, MMTV-luciferase reporter, dexamethasone, overnight; activation, % at 9.1 µM; hit rate 1% among 370,000; in the data active = activation above about 7.8%;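 note: 0% = vehicle wells and 100% = reference activator wells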
# hcDAF-12 act: H. contortus DAF-12 nuclear receptor activators, primary screen, cell-based, luminescence, HEK293, lit1-tk-luc reporter | HEK293 hcDAF-12 lit1-tk-luc reporter; 0% DMSO, 100% Δ7-dafachronic acid | hit rate 1.4% among 370,000 | AID 652067, 2013 | activation, % at 6.8 µM;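 active = activation above the mean of all tested compounds plus 3 SD, cut at about 5.5% in these data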;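 note: 100% = response to 3 µM Δ7-dafachronic acid high control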
# ssDAF12 agonist: S. stercoralis DAF-12 nuclear receptor activators, primary screen, cell-based, luminescence, HEK293, GRIP1 co-expression, lit1-tk-luc; HEK293 ssDAF-12/GRIP1 lit1-tk-luc reporter; % of 3 µM dafachronic acid response; Nuclear hormone receptor DAF-12 (Strongyloides stercoralis); hit rate 1% among 370,000; activation, % at 6.8 µM; AID 652126, 2013;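 active = activation above the mean over all tested compounds plus 3 SD, cut at about 0.9% in these data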;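 note: 0% = DMSO-only wells and 100% = 3 µM delta7-dafachronic acid wells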
# DAX1 inh-2: DAX1 (NR0B1) inhibitors, primary screen, cell-based, HEK293, Gal4-DAX1, luciferase luminescence; Nuclear receptor subfamily 0 group B member 1 (Homo sapiens), P51843; HEK293 Gal4-DAX1 luciferase reporter; inhibition, % at 6.75 µM; hit rate 0.99% among 340,000; AID 504766, 2011;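 active = inhibition above the mean over all tested compounds plus 3 SD, cut at about 4.2% in these data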;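 note: 0% = DAX1-transfected cells with DMSO and 100% = empty-vector control cells with DMSO; inhibition shows as a rise in luminescence from relieved DAX1 repression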
# Target sequence (P51843 207-470 limits assumed): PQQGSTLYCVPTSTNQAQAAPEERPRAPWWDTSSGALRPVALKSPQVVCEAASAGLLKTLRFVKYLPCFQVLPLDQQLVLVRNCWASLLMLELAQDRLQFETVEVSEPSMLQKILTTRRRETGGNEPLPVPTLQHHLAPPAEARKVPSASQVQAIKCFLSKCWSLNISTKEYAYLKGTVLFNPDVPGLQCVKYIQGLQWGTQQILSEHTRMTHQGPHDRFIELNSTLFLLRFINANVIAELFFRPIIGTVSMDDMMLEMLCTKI
# An asterisk follows results filed as active; . = not tested or not shown.
SMILES,hgDAF-12 ag,DAX1 inh-1,SMARCA2 activ,hcDAF-12 act,ssDAF12 agonist,DAX1 inh-2
CCN(CC)S(=O)(=O)c1ccc(-c2nnc(SCC(=O)Nc3cc(OC)cc(OC)c3)o2)cc1,11*,0,-1,-1,-2,3
CCn1c(SCC(=O)Nc2ccc(NC(C)=O)cc2)nc2c([nH]c3ccccc32)c1=O,1,0,-3,5.6*,1.1*,1
NNC(=O)c1oc2nc(-c3ccccc3)cc(-c3ccccc3)c2c1N,1,-1,-1,-1,-1,1
O=C(CCC(=O)NC1CC1)Nc1nnc(C2CCCCC2)s1,0,-1,2,-2,-1,0
CC(C)(C)NC(=O)C(c1cc2ccccc2o1)n1c(=O)c(-c2ccccc2)nc2ccccc21 (stereo not drawn),3,1,0,4,1.1*,.
Cc1nn(-c2ccccc2)c2sc(C(=O)NNC(=O)COc3ccccc3)cc12,1,1,-1,2,1.6*,1
CC(Cc1ccccc1)NC(=O)/C=C/c1ccc([N+](=O)[O-])cc1 (stereo not drawn),1,-1,-3,-1,-2,-2
O=c1c2ccccc2nnn1CSc1ccc2ccccc2n1,0,0,5,1,-2,1
Cc1ccc(-c2nc3ccsc3c(=O)o2)cc1,7,2,2,5.9*,1,0
COc1ccc(Cc2c(-c3cccc(Cl)c3)nc3ccc(C)cn23)c(C)c1,10,4.0*,4,1,0,.
CCOc1ccc(N(C(C)C(=O)N2CCCCCC2)S(C)(=O)=O)cc1 (stereo not drawn),-3,0,-2,-2,1.5*,4
O=C(CN1C(=O)NC(Cc2ccccc2)C1=O)Nc1ccc(F)cc1 (stereo not drawn),0,0,-3,-2,-1,4.5*
CN1CCN(CC(=O)NN(Cc2ccccc2)c2ccccc2)CC1,-3,0,-2,0,-1,4.5*
COc1cc2nc(Nc3ccc(C)c(C)c3)nc(N)c2cc1OC,-1,0,6,-2,-1,-2
Cc1ccc(/C=N/NC(=S)N2CCOCC2)cc1,12*,2,6,4,0,1
COC(=O)c1cc(NC(=O)NC2CCCCN(Cc3cccc(Cl)c3)C2=O)cc(C(=O)OC)c1 (stereo not drawn),4,1,-2,0,-1,.
CC1CCc2sc(C(=O)NC3CCCCC3)cc2C1 (stereo not drawn),12*,2,1,3,-1,4
O=C(Nc1cccc(F)c1)c1ccc2c(c1)OCCO2,13*,2,6,6.3*,1,0
O=C(N/N=C/c1cn(Cc2ccccc2)c2ccccc12)c1cccnc1,-4,-2,-6,-4,-2,-4
COc1ccc(S(=O)(=O)N2CCN(C(=O)C3CC3)CC2)cc1,3,0,1,0,-1,4.2*
Cc1cc(NC(=O)c2ccc(NS(=O)(=O)c3ccc(F)cc3)cc2)no1,-1,-1,-4,-2,-2,.
Cc1cccc(NC(=O)Nc2ccc(C#N)cc2)n1,6,-1,4,-3,-2,-2
Cc1ccc(NC(=O)Nc2ccc(F)c(Cl)c2)cc1,7,1,-3,1,-1,0
COC(=O)C1CN(Cc2cn(CCOC(C)=O)nn2)CCS(=O)(=O)N1Cc1ccccc1 (stereo not drawn),2,0,-1,0,-1,.
O=C(NCCc1ccc2c(c1)OCCO2)c1ccccc1F,12*,1,-1,1,-1,1
SMILES,hgDAF-12 ag,DAX1 inh-1,SMARCA2 activ,hcDAF-12 act,ssDAF12 agonist,DAX1 inh-2
COc1ccc(OCC(=O)Nc2nccs2)cc1,8,3,1,6.1*,0,-2
CCCNc1ncnc2nc[nH]c12,0,1,-1,2,-1,-1
Cc1cc(-c2n[nH]c(=S)n2N=Cc2c3ccccc3cc3ccccc23)n[nH]1,3,-1,-4,0,-1,.
Cc1c(OCC(=O)N[C@@H](Cc2ccccc2)C(=O)O)ccc2c1oc(=O)c1ccccc12,-2,0,2,0,-1,4.5*
O=C(N/N=C\c1ccc(Oc2ccccc2)cc1)c1csnn1,11*,2,1,1,0,5.4*
COc1ccc2c(c1)CCCN2C(=O)C1CCCN(S(=O)(=O)c2cccc3cccnc23)C1 (stereo not drawn),-4,0,-6,-1,-1,.
CCOC(=O)N1C(=O)C[C@](Sc2ccc(OC)cc2)(C(=O)N2CCCC2)[C@H]1c1ccc(OC)cc1,2,-2,2,0,-1,.
O=C1CCNc2c(Cl)cc(Cl)cc21,-1,0,2,-1,-1,5.0*
c1ccc(Cc2cc(-c3ccccc3)on2)cc1,10,0,2,1,-1,5.5*
C[C@@H]1CN(S(=O)(=O)C(C)(C)C)[C@H](CCO)/C1=C\CCO,-4,-3,-4,-1,-2,.
O=C(NCCC(=O)N1CCN(c2ccccc2F)CC1)c1ccco1,1,3.7*,1,1,-1,0
O=S(=O)(c1cccs1)N1CCCc2nc(-c3ccccc3)ccc21,1,1,-6,0,-1,.
COc1ccc2[nH]cc(C(C)c3c[nH]c4ccccc34)c2c1 (stereo not drawn),2,-1,-4,4,0,.
COCCCNC(=O)[C@@H](Cc1ccccc1)NC(=O)[C@H]1O[C@@H](n2ccc(=O)[nH]c2=O)[C@H](O)[C@@H]1O,-2,1,-3,1,-2,.
COc1ccc(-n2nnc3c(SCC(=O)N4CCCc5ccccc54)ncnc32)cc1,-4,1,-2,-2,-1,6.3*
O=C(CNS(=O)(=O)c1ccccc1)N1CCN(c2ccccn2)CC1,-1,-1,4,0,-1,.
O=S(=O)(c1ccccc1)N1CCCc2nc(-c3ccc(Br)cc3)ccc21,0,0,-9,0,-1,.
COc1ccc(-c2cc(C(=O)N3CCCCCC3)no2)cc1OC,10*,0,1,1,0,1

# From PubChem
